Some of the results follow. The true hit rate is not given.
Molecular target: furin, P09958
Assay: furin cleavage Z-score vs untreated control; higher = more cleavage, active = 3.5 or more, inactive = 1 or less, 8 variable residues between constant flanks
Protocol: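 Multiplexed peptide-cDNA fusion cleavage assay. 8-mer variable peptides flanked by constant Cys-Ala (N-term) and Ala-Gly-Asn-Ala-Ser-Ala-Ser-Ala (C-term) and conjugated to a cDNA oligonucleotide were bead-immobilised via the N-terminus. They were treated with purified furin at a 1:10 enzyme:substrate ratio in 50 mM HEPES pH 7.5, 1 mM CaCl2, 100 mM NaCl for 7.5, 15 or 30 min. Released cDNA was counted by next-generation sequencing, and log counts versus no-furin controls were lowess-adjusted and converted to robust Z-scores.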

furin, P09958, sequence (P09958 whole entry): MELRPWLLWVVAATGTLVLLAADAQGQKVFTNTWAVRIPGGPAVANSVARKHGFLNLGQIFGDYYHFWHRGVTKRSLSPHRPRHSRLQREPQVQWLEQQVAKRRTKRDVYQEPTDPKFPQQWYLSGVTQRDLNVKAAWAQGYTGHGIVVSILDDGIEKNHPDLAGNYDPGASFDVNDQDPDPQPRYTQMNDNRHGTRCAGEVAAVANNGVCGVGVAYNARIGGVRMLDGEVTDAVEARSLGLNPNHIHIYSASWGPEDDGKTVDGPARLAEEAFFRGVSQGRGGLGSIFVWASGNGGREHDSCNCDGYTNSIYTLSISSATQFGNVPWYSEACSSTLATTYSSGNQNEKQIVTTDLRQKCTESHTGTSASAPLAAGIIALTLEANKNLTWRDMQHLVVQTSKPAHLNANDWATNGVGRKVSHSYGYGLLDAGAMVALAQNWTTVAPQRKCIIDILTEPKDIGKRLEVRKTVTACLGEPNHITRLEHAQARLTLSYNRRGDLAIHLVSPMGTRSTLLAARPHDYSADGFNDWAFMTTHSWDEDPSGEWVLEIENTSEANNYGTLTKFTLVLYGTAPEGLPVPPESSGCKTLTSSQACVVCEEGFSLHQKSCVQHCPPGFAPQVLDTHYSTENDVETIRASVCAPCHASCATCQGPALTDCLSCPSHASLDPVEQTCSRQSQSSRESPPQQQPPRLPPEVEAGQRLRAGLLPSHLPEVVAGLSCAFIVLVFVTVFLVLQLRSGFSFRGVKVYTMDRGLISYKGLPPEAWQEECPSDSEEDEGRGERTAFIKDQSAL

| Sequence | furin cleavage Z-score (7.5 min) | furin cleavage Z-score (15 min) | furin cleavage Z-score (30 min) |
| --- | --- | --- | --- |
| CAEVQCHRPSAGNASASA [HC2362] | 0.385 (inactive) | 1.46 | 0.778 (inactive) |
| CAWRVSAEEYAGNASASA [HC1202] | -0.863 (inactive) | -1.63 (inactive) | -0.815 (inactive) |
| CAMEECSIHLAGNASASA [HC1724] | 0.188 (inactive) | 1.13 | 0.153 (inactive) |
| CAASSRNIRSAGNASASA [FS-924] | 5.59 (active) | 8.19 (active) | 6.71 (active) |
| CARTRRCVCVAGNASASA [FS-3213] | -0.371 (inactive) | -0.858 (inactive) | -0.127 (inactive) |
| CARTRRSINSAGNASASA [FS-2316] | 7.8 (active) | 8.93 (active) | 7.57 (active) |
| CAVTNDCPNSAGNASASA [HC262] | -1.55 (inactive) | -2.42 (inactive) | -2.48 (inactive) |
| CAVRSRSIRSAGNASASA [FS-1663] | 11.3 (active) | 11.8 (active) | 8.54 (active) |
| CARTRRTSKPAGNASASA [FS-1937] | 0.687 (inactive) | 3.02 | 2.44 |
| CARTRRNIDAAGNASASA [FS-3111] | 6.35 (active) | 7.27 (active) | 4.76 (active) |
| CAEVVTSTLVAGNASASA [HC2225] | -0.125 (inactive) | 0.377 (inactive) | -0.731 (inactive) |
| CAEKVVCCSMAGNASASA [HC2134] | -0.767 (inactive) | 0.357 (inactive) | -1.09 (inactive) |
| CALDRRSQRSAGNASASA [FS-910] | 2.25 | 3.02 | 4.23 (active) |
| CAMSIRSDRSAGNASASA [FS-1646] | 1.46 | 0.662 (inactive) | 1.58 |
| CAVHFRSIRSAGNASASA [FS-308] | 8.08 (active) | 8.31 (active) | 5.71 (active) |
| CALSAFSLHSAGNASASA [HC1605] | 0.383 (inactive) | 0.938 (inactive) | 1.75 |
| CALSRRSIRSAGNASASA [FS-461] | 10.4 (active) | 11.5 (active) | 9.32 (active) |
| CALSRRSISKAGNASASA [FS-2871] | 0.267 (inactive) | 1.81 | -1.35 (inactive) |
| CAMEECSDHLAGNASASA [HC1731] | -0.133 (inactive) | -1.7 (inactive) | 1.31 |
| CAKCLIRLKPAGNASASA [HC965] | -0.996 (inactive) | 0.139 (inactive) | 0.507 (inactive) |
| CASSPRCKRTAGNASASA [FS-724] | 6.48 (active) | 5.33 (active) | 4.2 (active) |
| CAPTRRTKRTAGNASASA [FS-76] | 10.6 (active) | 10.9 (active) | 7.13 (active) |
| CAPSPVVVGTAGNASASA [HC416] | 0.116 (inactive) | 0.136 (inactive) | -0.669 (inactive) |
| CAPTGSGKSTAGNASASA [HC776] | -0.612 (inactive) | -0.784 (inactive) | 0.917 (inactive) |
| CAPSERTRRTAGNASASA [FS-1553] | 6.49 (active) | 7.9 (active) | 7.83 (active) |
| CATLEVVTSTAGNASASA [HC2278] | 2.04 | -0.134 (inactive) | -0.107 (inactive) |
| CATSPRTKRTAGNASASA [FS-1576] | 10.8 (active) | 10.5 (active) | 8.67 (active) |
| CATSGITGDNAGNASASA [HC1339] | 0.521 (inactive) | -1.94 (inactive) | -2.62 (inactive) |
| CASSFRFPRTAGNASASA [FS-196] | 0.00727 (inactive) | 0.495 (inactive) | 1.37 |

Source: the supplement of paper PMC3545927
